High-throughput results deposited in PubChem BioAssay by The Scripps Research Institute Molecular Screening Center.
E coli Lon inh – inhibitors of E. coli Lon protease, primary screen, biochemical, fluorescence polarization | P0A9M0 | purified E. coli Lon protease | inhibition, % at 7.94 µM | 360,000 tested, 0.42% active | AID 602123, 2011; in the data active means inhibition above about 13%, passing the limit was not always enough;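 further: 0% = enzyme with probe and DMSO and 100% = no enzyme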
Cardiac RTF inh – cardiac RTF calcium sensitivity inhibitors, primary screen, biochemical, IANBD-TnC fluorescence, EC70 calcium | IANBD-labeled cardiac RTF, Ca2+ fluorescence | AID 493244, 2011 | inhibition, % at 7.15 µM | 340,000 tested, 0.12% active;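 active means inhibition above the mean inhibition of all tested compounds plus 3 SD, cut at about 17% in these data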;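 further: assay run at fixed EC70 calcium of 1.6 mM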
Bcl-xL primary – inhibitors of human Bcl-xL, primary screen, biochemical, fluorescence polarization, HTS. Bcl-2-like protein 1 (Homo sapiens), Q07817. GST-Bcl-xL / FITC-Bim BH3 peptide fluorescence polarization. inhibition, % at 10.9 µM. 320,000 tested, 0.7% active;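 active means inhibition above the mean of all tested compounds plus 3 SD, cutoff set per campaign, cut at about 30% in these data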;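 further: 0% = DMSO wells and 100% = unlabeled Bim-BH3 peptide competitor; inhibitors lower millipolarization by displacing the labeled peptide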
GLD-1 TGE inh – GLD-1/TGE RNA complex disruptors, primary screen, biochemical, fluorescence polarization | purified GLD-1 + fluorescein TGE RNA | inhibition, % at 5.96 µM | 320,000 tested, 0.44% active | AID 2280, 2010;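 active means percent inhibition above a per-plate cutoff, the plate mean of test compounds plus 3 SD, cut at about 30% in these data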;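 further: 0% = DMSO wells with GLD-1 and probe and 100% = wells lacking GLD-1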
RTF Ca sens act – cardiac RTF calcium sensitivity activators, primary screen, biochemical, IANBD-TnC fluorescence, EC20 calcium; IANBD-labeled TnC RTF fluorescence at EC20 calcium; 0% EC20 calcium, 100% full calcium; activation, % at 7.2 µM; 340,000 tested, 0.24% active; AID 493008, 2010;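 active means activation above the mean over all tested compounds plus 3 SD, cut at about 30% in these data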;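 further: rise in fluorescence read as greater calcium sensitivity of cardiac thin filaments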
* hit, by the source's call; i = inactive; nt = not tested or not shown. Rows were chosen to be rich in hits. Some 1.2% of all compounds tested hit in one or more screens of this group.

SMILES	E coli Lon inh	Cardiac RTF inh	Bcl-xL primary	GLD-1 TGE inh	RTF Ca sens act
CCOc1ccc(NC(=O)c2c(NC(=O)CN3CCN(C)CC3)sc3c2CCC3)cc1	6	-15	0	5	1
CN(C)C1=NC[C@H](Cc2ccccc2)N1CC1CCCCC1	-19	-4	3	8	0
N#Cc1c(NC(=O)C2C3C=CC(C3)C2C(=O)O)sc2c1CCCCC2 (stereo not given)	-4	-1	6	3	0
Cn1c(NC(=O)c2ccccc2C(F)(F)F)cc(=O)n(C)c1=O	3	-1	3	162*	-5
CC(=O)c1ccc2noc(-c3ccccc3)c2c1	1	-2	6	4	11
COc1cccc(N2CC(C(=O)NNC(=O)c3ccc(Cl)cc3)CC2=O)c1 (stereo not given)	5	-2	-1	7	-2
COc1ccc(NC(=O)C2CCCN(S(=O)(=O)c3cccs3)C2)cc1OC (stereo not given)	-2	-6	1	3	11
COc1ccc(OC)c(C2=C/C(=C/c3ccccn3)C(=O)O2)c1	-17	-33	31*	-58	18
NS(=O)(=O)c1ccc(NC(=O)C2Cc3ccccc3CN2C(=O)c2ccco2)cc1 (stereo not given)	-3	-4	38*	-1	2
CC1CCN(Cc2c(O)ccc3c2O/C(=C\c2ccco2)C3=O)CC1	1	-8	123*	68*	11
COc1ccc(C)cc1NC(=O)C(OC(=O)c1ccc([N+](=O)[O-])o1)c1ccccc1 (stereo not given)	6	-10	6	-7	-4
CCN1CCN(Cc2c(O)ccc3c2O/C(=C\C=C\c2ccccc2OC)C3=O)CC1	-40	-150	39*	-22	166*
O=C(N/C(=C\c1ccco1)C(=O)N1CCOCC1)c1ccco1	6	-3	33*	18	-3
Cc1ccc(CN2CCN(CC(=O)NC(C)CCc3ccccc3)C2=O)cc1 (stereo not given)	-12	-6	0	4	-10
CCOc1ccc(N=C2NC(=O)S/C2=C\c2ccc(N(C)C)cc2)cc1	-39	-35	70*	43*	17
COc1ccc(CNC(=O)CN(Cc2ccc(F)cc2)C(=O)CCC(=O)Nc2nccs2)cc1	-7	-8	12	-4	0
COc1ccc(CNC(=O)C(C#N)c2nc3ccccc3nc2N2CCCC2)cc1 (stereo not given)	-35	-405	46*	2	51*
CN1C(=O)c2ccccc2NC(=O)[C@]12O[C@@H]2c1cccc(O)c1	-20	-11	62*	26	7
O=C(Nc1ccccc1)N1CCN(c2ccccn2)CC1	0	-4	1	10	9
Oc1ccc(/C=N/N2CCCCC2)c(O)c1O	6	-8	38*	26	1
Nc1cccc(Nc2ccccc2)c1	-2	5	50*	-72	-5
CC1(OC(=O)c2cnc3ccccc3n2)C(=O)C=C2C=C(C3CC3)OC=C2C1=O (stereo not given)	nt	nt	118*	114*	nt
COc1ccc(N(CC(=O)NC2CCCC2)C(=O)CCC(=O)Nc2cc(C)on2)cc1	-7	-6	3	17	9
Cc1c(Cl)cnc(NC(=O)COC(=O)c2ccncc2)c1Cl	8	-4	34*	18	-3
COc1ccc(-n2nc3c(N4CCC(C(=O)N5CCC(C)CC5)CC4)nnc(C)c3c2C)cc1	-300	-45	-40	-95	32*
SMILES	E coli Lon inh	Cardiac RTF inh	Bcl-xL primary	GLD-1 TGE inh	RTF Ca sens act
CCOC(=O)C(=C1Nc2ccccc2N1)n1c(-c2cnccn2)nc2ccccc21	-6	nt	nt	nt	nt
CCOC(=O)c1nnn(CC(=O)NC(=O)Nc2ccccc2)c1C(=O)OCC	-9	-1	53*	18	-4
O=C(NC(Cc1ccccc1)C(=O)Oc1ccc2c(C(F)(F)F)cc(=O)oc2c1)OCc1ccccc1 (stereo not given)	74*	-10	42*	65*	0
CCCC1c2ccc(C)n2CCN1C(=O)Nc1ccccc1Cl (stereo not given)	11	-27	41*	21	11
Cc1ccc(/C=C/C(=O)Nc2cc(=O)n(C)c(=O)n2C)o1	-6	-14	33*	27	11
COc1ccc(S(=O)(=O)N(C)C[C@H]2Oc3ccc(NS(=O)(=O)c4cccs4)cc3C(=O)N([C@H](C)CO)C[C@@H]2C)cc1	0	-6	nt	nt	-9
CC(C)(C)S(=O)N1Cc2cc(CO)cc(-c3ccccc3)c2[C@@H]1CCO (stereo not given in full)	-12	-1	nt	nt	1
Cc1cc(C(=O)COc2ccccc2C(N)=O)c(C)n1C	8	0	-1	-14	0
COc1cccc(NC(=O)N(CCN(C)C)C(C)c2cccnc2)c1 (stereo not given)	-3	4	2	5	-5
N#Cc1cc2ccccc2nc1SCC(=O)Nc1ccc(S(=O)(=O)N2CCCC2)cc1	-19	-12	-12	45*	1
Cn1c2[n+](c3ccc(Cl)cc3c1=O)Cc1ccccc1-2	4	-1	8	1	2
CCOCCCNC(=O)CN(c1cc([N+](=O)[O-])ccc1OC)S(C)(=O)=O	5	8	4	-5	11
CCOC(=O)C1=C(O)/C(=C/c2cn(CC(=O)NCC3CCCO3)c3ccccc23)SC1=Nc1ccc(C)cc1 (stereo not given)	-6	-20	81*	-28	135*
COc1ccc(C)cc1S(=O)(=O)NCC(c1ccco1)N1CCc2ccccc2C1 (stereo not given)	-3	3	2	4	-8
Cc1cc(O)ccc1C1(c2ccc(O)cc2C)OC(=O)c2ccccc21	-11	-6	6	7	-6
NC(=O)/C(=C/c1ccco1)NC(=O)c1ccc(Br)o1	-12	-9	39*	24	7
CC(C)n1c(SCc2ccccc2F)nc2c1c(=O)n(C)c(=O)n2C	9	-12	2	-3	5
CC1=CC2=NC(=O)/C(=C\c3cc(C)n(-c4cccc(Cl)c4)c3C)C(=N)N2O1	1	-11	-1	5	-6
O=C1CCC/C(=N/NC(=O)c2sc3ccccc3c2Cl)C1	-71	-108	2	103*	36*
CC1=C(C(=O)Nc2ccccc2)C(c2ccccc2[N+](=O)[O-])NC(=O)N1 (stereo not given)	-28	-3	36*	17	1
COC(=O)CCC(NC(=O)OCc1ccccc1)C(=O)NC(CC(C)C)C(=O)OC (stereo not given)	3	-6	4	-3	7
O=C(NN=Cc1c(O)ccc2ccccc12)c1ccncc1	i	-49	nt	nt	31*
CC(=O)c1ccc(S(=O)(=O)N2CCn3cccc3C2C)cc1 (stereo not given)	-7	-7	43*	20	-2
CCn1c(=O)c2sccc2n2c(CCCC(=O)N3CCN(c4ccccn4)CC3)nnc12	1	-6	3	-3	-2
